Measured values as given in the supplement of paper PMC7530171.
“And” between values parts separate entries of the source, which are not always exact repeats. Equal entries are not always repeated. Structures can show the parent of a compound that is named as a salt. ± gives the standard deviation.

These compounds were tested on THP-1 (assay: THP-1 cell loss relative to DMSO control; higher = more host cell loss (toxicity); extreme values may be limits of the assay). Details: 10 µM; 4 days; infection: M. tuberculosis H37Rv.
Procedure: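 OICR kinase inhibitor library screened in duplicate at 10 uM against M. tuberculosis-infected THP-1 macrophages, 4 days at 37 C. THP-1 cell loss (cytotoxicity or loss of adherence) was quantified from Hoechst-stained nuclei counts by high-content imaging and normalised to the 1% DMSO control; 100 = complete loss of host cells.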

Row | Compound | THP-1 cell loss
1 | COc1cccc(-c2cc(=O)c3ccccc3o2)c1N | 26.7 ± 35%
2 | Cc1cc(F)c(Nc2ncnc3cc(OCc4ccccc4)ccc23)cc1O | 5.29 ± 7.5%
3 | CCN(CC)CC1CCN(c2ncc3ncnc(Nc4ccc(F)c(Cl)c4)c3n2)CC1 [BIBU 1361 dihydrochloride] | 100%
4 | C[C@@H](N)[C@H]1CC[C@H](C(=O)Nc2ccncc2)CC1 | 15.7 ± 22%
5 | Fc1ccc(-c2nc3n(c2-c2ccncc2)CCS3)cc1 | 7.21% and 5.2%
6 | Cc1ccc(NC(=O)c2cccc(C(C)(C)C#N)c2)cc1Nc1ccc2ncn(C)c(=O)c2c1 | 100%
7 | Cc1ccc(NC(=O)c2ccc(CN3CCN(C)CC3)cc2)cc1Nc1nccc(-c2cccnc2)n1 [Imatinib (free base)] | 3.31 ± 4.7%
8 | C/C(=N\N=C(N)N)c1ccc(NC(=O)Nc2ccc(/C(C)=N/N=C(N)N)cc2)cc1 | 3.54 ± 5%
9 | Nc1ncnc2n[nH]c(Nc3ccc(F)cc3)c12 | 24% and 11%
10 | CNS(=O)(=O)Nc1nccc(Cc2c(C)c3ccc(Oc4ncccn4)cc3oc2=O)c1F | 100%
11 | O=C(NC1CCNCC1)c1n[nH]cc1NC(=O)c1c(Cl)cccc1Cl | 90.2 ± 14%
12 | Cc1nc2sccn2c(=O)c1CCN1CCC(=C(c2ccccc2)c2ccc(F)cc2)CC1 | 0%
13 | Cc1nc(N)sc1-c1ccnc(Nc2ccc(N3CCOCC3)cc2)n1 | 74.97 ± 0.66%
14 | CO[C@H]1C[C@@H]2CC[C@@H](C)[C@@](O)(O2)C(=O)C(=O)N2CCCC[C@H]2C(=O)O[C@H]([C@H](C)C[C@@H]2CC[C@@H](OC(=O)C(C)(CO)CO)[C@H](OC)C2)CC(=O)[C@H](C)/C=C(\C)[C@@H](O)[C@@H](OC)C(=O)[C@H](C)C[C@H](C)/C=C/C=C/C=C/1C [Temsirolimus] | 43 ± 2%
15 | Cn1cc(C2=C(c3cn(CCCSC(=N)N)c4ccccc34)C(=O)NC2=O)c2ccccc21 [Ro-31-8220 mesylate] | 100%
16 | Cc1csc(-c2nnc(Nc3ccc(Oc4ncccc4-c4ccnc(N)n4)cc3)c3ccccc23)c1 | 62.4 ± 53%
17 | COc1cc2ncnc(-n3nc(-c4ccccn4)nc3N)c2cc1OC | 67 ± 15%
18 | N#C/C(=C(/N)Sc1ccc(N)cc1)c1ccccc1C(F)(F)F | 78.2 ± 4.7%
19 | Cn1cc(-c2ccc3nnc(Sc4ccc5ncccc5c4)n3n2)cn1 | 10.4 ± 3.7%
20 | C[C@@H]1CCN(C(=O)CC#N)C[C@@H]1N(C)c1ncnc2[nH]ccc12 | 9.64 ± 8.9%

Row | Compound | THP-1 cell loss
21 | Cn1cc(-c2ccc3nnc(C(F)(F)c4ccc5ncccc5c4)n3n2)cn1 | 13.4 ± 19%
22 | Cc1cc(Nc2cc(N3CCN(C)CC3)nc(Sc3ccc(NC(=O)C4CC4)cc3)n2)n[nH]1 | 22.3 ± 16%
23 | CN(C)c1ccc(/C=C2/C(=O)Nc3ccccc32)cc1 | 20.5 ± 18%
24 | Cc1cc(C(=O)NOCCO)c(Nc2ccc(I)cc2F)n(C)c1=O | 100%
25 | CCn1c(-c2nonc2N)nc2cnc(Oc3cccc(NC(=O)c4ccc(OCCN5CCOCC5)cc4)c3)cc21 | 83.5 ± 23%
26 | CN(C)Cc1cccc(N=C(c2ccccc2)c2c(O)[nH]c3cc(C(=O)N(C)C)ccc23)c1 | 23.9 ± 0.5%
27 | N#Cc1c(-c2ccccc2)cc(-c2cc(Br)ccc2O)[nH]c1=O | 8.6 ± 8.9%
28 | NC(=O)c1ccc2[nH]ccc2c1 | 50 ± 71%
29 | CNc1nccc(-c2cccnc2Oc2cc(C(=O)Nc3cccc(C(F)(F)F)c3)ccc2C)n1 | 100%
30 | CC[C@H](CO)Nc1nc(NCc2ccccc2)c2ncn(C(C)C)c2n1 [Roscovitine] | 53.5 ± 2.5%
31 | C[S+]([O-])c1ccc(-c2nc(-c3ccc(F)cc3)c(-c3ccncc3)[nH]2)cc1 (stereo not given) | 22.7 ± 8.7%
32 | CNc1cc2c(Nc3cccc(Br)c3)ncnc2cn1 | 78.2 ± 5.8%
33 | c1ccc(-c2n[nH]c3c2oc2ccccc23)cc1 | 9.81 ± 5.6%
34 | Cc1[nH]c(/C=C2\C(=O)Nc3cc(-c4ccccc4)ccc32)c(C)c1CCC(=O)O | 6.62 ± 9.4%
35 | O=C(NC(NC(=S)Nc1ccc(F)c([N+](=O)[O-])c1)C(Cl)(Cl)Cl)C(c1ccccc1)c1ccccc1 (stereo not given) | 100%
36 | CN(C)C[C@@H]1CCn2cc(c3ccccc32)C2=C(C(=O)NC2=O)c2cn(c3ccccc23)CCO1 | 100%
37 | Cn1c2ccccc2c2c3c(c4c5ccccc5n(CCC#N)c4c21)CNC3=O | 32.2 ± 18%
38 | O=C1Nc2ccc(I)cc2/C1=C/c1cc(Br)c(O)c(Br)c1 | 20.5 ± 16%
39 | CCOc1cc2ncc(C#N)c(Nc3ccc(OCc4ccccn4)c(Cl)c3)c2cc1NC(=O)/C=C/CN(C)C [Neratinib] | 55.4 ± 63%
40 | NC(=O)Nc1cc(-c2cccc(F)c2)sc1C(=O)N[C@H]1CCCNC1 [AZD-7762 hydrochloride] | 100%
